Test results reported in article PMC5540273 (PLoS ONE, 2017).

How the values were obtained:
Conditions in all cases: concentration: 1 μM, replicates: in singlicate; n = 1
RIOK1 = tested on: RIOK1
RIOK2 = tested on: RIOK2
RIOK3 = tested on: RIOK3
RIPK1 = tested on: RIPK1
RIPK2 = tested on: RIPK2
RIPK4 = tested on: RIPK4
RIPK5 = tested on: RIPK5
ROCK1 = tested on: ROCK1
ROCK2 = tested on: ROCK2
ROS1 = tested on: ROS1
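Further: KINOMEscan kinase panel screen.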

Row | SMILES | %Inh (RIOK1) [%] | %Inh (RIOK2) [%] | %Inh (RIOK3) [%] | %Inh (RIPK1) [%] | %Inh (RIPK2) [%] | %Inh (RIPK4) [%] | %Inh (RIPK5) [%] | %Inh (ROCK1) [%] | %Inh (ROCK2) [%] | %Inh (ROS1) [%]
1 | COc1cccc(-c2nc(-c3ccccc3)[nH]c2-c2ccncc2)c1 [SB-610250] | 18 | 0 | 0 | 0 | 75 | 11 | 0 | 24 | 13 | 0
2 | CNc1nccc(-c2ccc3c(N)n[nH]c3c2)n1 [GSK2206003] | 98.2 | 85 | 82 | 8 | 0 | 41 | 0 | 52 | 62 | 22
3 | COc1ccc(C)c(Nc2ccnc(Nc3ccc(-c4cnc[nH]4)cc3)n2)c1.Cl [GW784041] | 36 | 6 | 34 | 13 | 100 | 0 | 0 | 0 | 0 | 3
4 | COC(=O)Nc1nc2cc(Oc3ccc(NC(=O)Nc4cccc(SC)c4)cc3)ccc2[nH]1.Cl [GW697999] | 13 | 0 | 2 | 4 | 29 | 2 | 0 | 82 | 55 | 0
5 | CN(c1ccc2c(c1)nc(NCc1ccccc1)n2C)c1ccnc(Nc2ccc(CS(C)(=O)=O)cc2)n1.Cl [GW811603] | 50 | 0 | 44 | 100 | 0 | 49 | 24 | 20 | 47 | 57
6 | CN1CCN(Cc2ccc(NC(=O)Nc3ccc(N(C)c4ccnc(Nc5ccc(CS(C)(=O)=O)cc5)n4)cc3)cc2)CC1.Cl [GW827654] | 94.1 | 100 | 93.4 | 40 | 34 | 72 | 94.9 | 94.6 | 99.2 | 40
7 | CCNc1nccc(-c2c(-c3ccc(F)cc3)ncn2C2CCN(C)CC2)n1 | 10 | 0 | 29 | 8 | 36 | 0 | 0 | 0 | 0 | 0
8 | CC(C)c1nc(-c2cccc(NS(=O)(=O)c3c(F)cccc3F)c2)c(-c2ccnc(Nc3ccc(N4CCOCC4)nc3)n2)s1.Cl [GSK1723980] | 25 | 0 | 2 | 0 | 97.7 | 2 | 81 | 6 | 0 | 0
9 | COc1cccc(CC(=O)N2CCc3cc(-c4cn(C)c5ncnc(N)c45)ccc32)c1 [GSK2608899] | 20 | 20 | 17 | 100 | 35 | 0 | 58 | 23 | 5 | 9
10 | Cl.N#CCc1ccc(Nc2nccc(Nc3ccc(Oc4ccccc4)cc3)n2)cc1 [GW639905] | 21 | 23 | 0 | 0 | 96.1 | 0 | 17 | 31 | 34 | 0
11 | Cl.O=C(Nc1ccc(Oc2ccc3[nH]c(NC(=O)c4ccco4)nc3c2)cc1)Nc1cc(C(F)(F)F)ccc1F [GW683134] | 1 | 7 | 0 | 86 | 43 | 6 | 0 | 78 | 23 | 3
12 | Fc1cc(Cl)ccc1Nc1ccnc2cc(-c3ccc(CN4CCOCC4)o3)ccc12 [GW560109] | 30 | 0 | 0 | 0 | 94.4 | 0 | 0 | 5 | 46 | 0
13 | N#CC1(c2cccc(C(=O)Nc3cccc(Oc4ccc5nc(NC(=O)C6CC6)sc5n4)c3)c2)CC1 | 0 | 0 | 0 | 15 | 55 | 0 | 0 | 0 | 0 | 1
14 | CN(C)c1ncnc2nc[nH]c12 [SKF-31736] | 0 | 0 | 0 | 0 | 0 | 26 | 10 | 58 | 31 | 0
15 | CSc1ccc(NC2=C(c3ccc(Cl)cc3)C(=O)NC2=O)cc1 [SB-317658] | 3 | 0 | 20 | 0 | 0 | 16 | 7 | 38 | 0 | 3
16 | CC(=O)Nc1cn2nc(Oc3cccc(NC(=O)c4cccc(C(F)(F)F)c4)c3)ccc2n1 | 0 | 0 | 39 | 0 | 67 | 0 | 0 | 0 | 0 | 0
